Source: the supplement of paper PMC12297408
Counter-ions that a name gives are not always drawn. Unmarked numbers belong to inactive results.

Test system: Plasmodium falciparum NF54/iGP1_RE9H ulg8 stage V gametocytes
Assay: gametocyte viability (luciferase signal relative to DMSO control) (% of DMSO control); higher = less gametocytocidal activity, active = 50 or less
Conditions: exposure time: 72 h
How it was run: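 In 96-well plates holding nanolitre spots of compound (10 mM DMSO stocks), NF54/iGP1_RE9Hulg8 stage V gametocytes from day 12 were added at ~2.5% gametocytemia and 3% hematocrit in medium with 0.5% Albumax II, giving single wells at 10 µM or 1 µM. Incubation lasted 72 h at 37 °C. Each 90 µl sample then received 10 µl D-luciferin (30 mg/ml) before luminescence reading on an IVIS Lumina II, and viability was normalized to the mean of DMSO vehicle wells on the same plate.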

| Structure (SMILES) | gametocyte viability (concentration: 1 µM) | gametocyte viability (concentration: 10 µM) |
| --- | --- | --- |
| COc1cc(Nc2ncc3c(n2)-c2ccc(Cl)cc2C(c2c(F)cccc2OC)=NC3)ccc1C(=O)O [MLN8237 (Alisertib)] | 95 | 94.6 |
| CC(C)CC(=O)Nc1n[nH]c2c1CN(C(=O)C1CCN(C)CC1)C2(C)C | 96.4 | 110 |
| C[C@@H](Oc1cc(-c2cnn(C3CCNCC3)c2)cnc1N)c1c(Cl)ccc(F)c1Cl | 88.7 | 30.2 (active) |
| Cc1ccc(S(=O)(=O)/C=C/C#N)cc1 | 103 | 3.38 (active) |
| S=C(NCc1ccc2c(c1)OCO2)N1CCN(c2ncnc3c2oc2ccccc23)CC1 [Amuvatinib (MP-470)] | 98.1 | 110 |
| Cc1ccc(NC(=O)c2ccc(CN3CCN(C)CC3)cc2)cc1Nc1nccc(-c2cccnc2)n1 [Imatinib (Gleevec)] | 104 | 110 |
| CN(C)c1ccc(-c2nc3ncc(Cl)c(N4CCN(CC(=O)Nc5nccs5)CC4)c3[nH]2)cc1 | 82.4 | 101 |
| CS(=O)(=O)CCNCc1ccc(-c2ccc3ncnc(Nc4ccc(OCc5cccc(F)c5)c(Cl)c4)c3c2)o1 [Lapatinib Ditosylate (Tykerb)] | 102 | 98.2 |
| N#C/C(=C\c1ccc(O)c(O)c1)C(=O)NCc1ccccc1 | 98.4 | 95.8 |
| O=c1ncn2nc(Sc3ccc(F)cc3F)ccc2c1-c1c(Cl)cccc1Cl | 95.2 | 103 |
| Cc1[nH]nc2ccc(-c3cncc(OC[C@@H](N)Cc4ccccc4)c3)cc12 | 101 | 104 |
| O=C(O)c1cc(N(Cc2ccccc2O)Cc2cc(O)ccc2O)ccc1O [Lavendustin A] | 98.5 | 99.4 |
| O=c1c(O)c(-c2ccc(O)c(O)c2)oc2cc(O)cc(O)c12 [Quercetin (Sophoretin)] | 105 | 108 |
| Nc1nc(Nc2ccc(S(N)(=O)=O)cc2)nn1C(=O)c1c(F)cccc1F | 101 | 85.9 |
| COc1cc2nccc(Oc3ccc(NC(=O)Nc4cc(C)on4)c(Cl)c3)c2cc1OC [Tivozanib (AV-951)] | 94 | 99.8 |
| COCc1cc(O)c(O)c(O)c1-c1c(COC)cc(O)c(O)c1O | 104 | 92.3 |
| N=C(N)NC(=N)NCCc1ccccc1 [Phenformin hydrochloride] | 99.9 | 111 |
| COc1cc2c(Nc3ccc(NC(=O)c4ccccc4)cc3)ncnc2cc1OCCCN1CCOCC1 | 92.3 | 92.5 |
| COc1ccc(S(=O)(=O)N(CCO)c2ccccc2CN(C)CC=Cc2ccc(Cl)cc2)cc1 | 112 | 102 |
| O=C(O)c1ccc2c(c1)nc(Nc1cccc(Cl)c1)c1ccncc12 | 101 | 107 |

| Structure (SMILES) | gametocyte viability (concentration: 1 µM) | gametocyte viability (concentration: 10 µM) |
| --- | --- | --- |
| Cc1nc(Nc2ncc(C(=O)Nc3c(C)cccc3Cl)s2)cc(N2CCN(CCO)CC2)n1 | 95.3 | 87.3 |
| CC[C@@H]1C(=O)N(C)c2cnc(Nc3ccc(C(=O)NC4CCN(C)CC4)cc3OC)nc2N1C1CCCC1 | 80.6 | 63.5 |
| COc1cc2c(Oc3ccc(NC(=O)C4(C(=O)Nc5ccc(F)cc5)CC4)cc3F)ccnc2cc1OCCCN1CCOCC1 | 86.7 | 91.5 |
| Cc1ccc(NC(=O)c2cccc(N(C)C)c2)cc1NC(=O)c1ccc(O)cc1 | 95.9 | 95.6 |
| CN1CC[C@H](c2c(O)cc(O)c3c(=O)cc(-c4ccccc4Cl)oc23)[C@H](O)C1 [Flavopiridol hydrochloride] | 106 | 111 |
| Nc1ncnc2c1c(I)cn2[C@@H]1O[C@H](CO)[C@@H](O)[C@H]1O [5-Iodotubericidin] | 103 | 113 |
| Cc1cccc(-c2[nH]c(C(C)(C)C)nc2-c2ccc3nccnc3c2)n1 | 94.4 | 91.7 |
| CC(C)c1cnn2c(NCc3ccccc3)cc(NCCCCCCN)nc12 | 102 | 86.5 |
| Cc1cc2ncc(-c3ccccc3)nc2cc1C | 91.2 | 70.6 |
| COC(=O)/C=C/c1cc(O)ccc1O [Erbstatin analog] | 97.8 | 99.1 |
| O=C(NOC[C@H](O)CO)c1ccc(F)c(F)c1Nc1ccc(I)cc1F | 114 | 110 |
| CN1CC[C@H](c2c(O)cc(O)c3c(=O)cc(-c4ccccc4Cl)oc23)[C@H](O)C1 [Flavopiridol (Alvocidib)] | 99.8 | 122 |
| COc1cc2ncnc(Nc3cccc(Br)c3)c2cc1OC | 95.6 | 114 |
| C=CC(=O)Nc1cccc(Oc2nc(Nc3ccc(N4CCN(C)CC4)cc3OC)ncc2Cl)c1 | 91.9 | 97.3 |
| CC[C@@H]1C(=O)N(C)c2cnc(Nc3ccc(C(=O)N[C@H]4CC[C@H](N5CCN(CC6CC6)CC5)CC4)cc3OC)nc2N1C(C)C [BI6727 (Volasertib)] | 84.9 | 61.9 |
| OCCn1cc(-c2cnc3nnn(Cc4ccc5ncccc5c4)c3n2)cn1 | 93.3 | 98.6 |
| CC(C)c1cc(/C=C(\C#N)C(=O)NCCCc2ccccc2)cc(C(C)C)c1O | 99.4 | 97.2 |
| Cn1cc(-c2cnn3c(N)c(Br)c([C@@H]4CCCNC4)nc23)cn1 | 114 | 85.8 |
| CO[C@H]1C[C@@H]2CC[C@@H](C)[C@@](O)(O2)C(=O)C(=O)N2CCCC[C@H]2C(=O)O[C@H]([C@H](C)C[C@@H]2CC[C@@H](O)[C@H](OC)C2)CC(=O)[C@H](C)/C=C(\C)[C@@H](O)[C@@H](OC)C(=O)[C@H](C)C[C@H](C)/C=C/C=C/C=C/1C [Rapamycin] | 97.3 | 97.3 |
| O=C1NC(=O)/C(=C\c2ccc3nccnc3c2)S1 | 94.4 | 101 |
